Source: PubChem BioAssay
The list is not random: actives were taken first. Their share in the collection is about 6.9%.
MCF10A rereplic: induces DNA re-replication in MCF 10a normal breast cells; AID 624296; Potency, µM (doses to about 46.1 µM), inactives show at the top dose activity, positive = re-replication, hits mostly activators; MCF 10A DNA re-replication, Hoechst nuclear intensity, 48 h; actives 2.9% (n = 350,000); further: potency means the concentration at half of the fitted maximal effect; % of control where 0% means no effect; nearly all actives have a fitted effect of over 50% in size
KB-3-1 cytotox: kills parental KB-3-1 adenocarcinoma cells | Potency, µM (highest dose often 46.1 µM), usual class: cytotoxic | actives 1.4% (n = 400,000) | KB-3-1 viability, CellTiter-Glo ATP luminescence, 72 h; further: potency means the concentration at half of the fitted maximal effect; on the % scale 0 is the no-effect control and ±100 the full control effect; nearly all actives have a fitted effect of over 60% in size
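Screening of KB-3-1 cells (DMEM, 10% FBS, phenol-red free) ran from lowest to highest compound concentration; after 72 h at 37 °C viability was read luminescently and curves fitted.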
SW480 rerep: induces DNA re-replication in SW480 colon adenocarcinoma cells; SW480 DNA re-replication, Hoechst DNA content imaging, 48 h; Potency, µM (top dose mostly 46.1 µM), inactives show top-dose re-replication activation, most hits filed as activators; actives 1.8% (n = 340,000); AID 624297; further: potency means the concentration at half of the fitted maximal effect; % of control where 0% means no effect; nearly all actives have a fitted effect of over 55% in size
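Per well, 250 cells were exposed to pinned compound for 48 hr. Nuclear DNA was visualised with Hoechst (40 min, 37 C) and total object intensity recorded by fluorescence scanning.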
Giardia kill: kills Giardia lamblia; Giardia lamblia trophozoite viability; activity change, % at 7.66 µM, hits read low; actives 0.15% (n = 340,000); AID 540267; in the data active means activity change below about -80%; inconclusive means between about -30% and that limit;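 further: parasites exposed to compound for two days anaerobically before the ATP read; on the % scale 0 is the no-effect control and ±100 the full control effect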
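Viability, read as ATP luminescence: trophozoites at 100 cells/well, compound added, 48 hrs anaerobic at 37 deg C, then 15-30 min room-temperature development before reading.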
KB-V1 MDR tox: kills drug-selected multidrug resistant KB-V1 cells; AID 1347076; actives 3.4% (n = 400,000); KB-V1 MDR cells viability, CellTiter-Glo, 72 h; Potency, µM (doses to about 46.1 µM), usual class: cytotoxic; further: potency means the concentration at half of the fitted maximal effect; on the % scale 0 is the no-effect control and ±100 the full control effect; nearly all actives have a fitted effect of over 60% in size
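Cytotoxicity via CellTiter-Glo luminescence after 72 h compound exposure at 37 degrees C. Cells: drug-selected KB-V1 line, DMEM phenol-red free plus 10% FBS. Compounds tested at multiple concentrations; normalized data fitted to concentration-effect curves.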
ASM inhibitor: inhibitors of human secretory acid sphingomyelinase | placental ASM, HMU-PC fluorogenic substrate, 60 min | Potency, µM (titrated, usually from 57.5 µM), for inactives: at the highest dose activity change, negative = inhibition, most hits filed as inhibitors | actives 0.006% (n = 340,000) | AID 504937 | P17405; further: potency means the concentration at half of the fitted maximal effect
Target sequence (P17405 47-631 limits assumed): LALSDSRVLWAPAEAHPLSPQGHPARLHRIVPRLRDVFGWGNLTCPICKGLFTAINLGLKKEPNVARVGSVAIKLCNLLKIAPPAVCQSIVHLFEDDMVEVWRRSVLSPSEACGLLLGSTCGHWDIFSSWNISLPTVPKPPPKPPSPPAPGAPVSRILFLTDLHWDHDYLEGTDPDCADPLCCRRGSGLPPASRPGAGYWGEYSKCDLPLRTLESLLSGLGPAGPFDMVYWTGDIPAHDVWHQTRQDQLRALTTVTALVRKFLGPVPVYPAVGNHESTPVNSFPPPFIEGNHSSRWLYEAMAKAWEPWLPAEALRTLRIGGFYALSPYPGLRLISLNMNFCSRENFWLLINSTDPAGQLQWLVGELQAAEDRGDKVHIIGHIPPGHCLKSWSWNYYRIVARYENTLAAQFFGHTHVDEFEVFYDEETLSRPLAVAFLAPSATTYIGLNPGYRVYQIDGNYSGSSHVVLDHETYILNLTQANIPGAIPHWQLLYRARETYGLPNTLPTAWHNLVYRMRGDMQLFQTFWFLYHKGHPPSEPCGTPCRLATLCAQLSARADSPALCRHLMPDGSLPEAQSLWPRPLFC
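Fluorescence read-out (Ex 386 nm, Em 447 nm) after stopping the reaction at pH 10. Enzyme: ASM from human placenta; substrate HMU-PC0, 9 uM final; 60 min, 37 °C. Compound preincubation 10 min, ambient temperature.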
Starred values were filed as active, the others as inactive; i = inactive; u = inconclusive; x = no result shown. Unless noted, the call rests on the fitted dose curve; in most records, active means well fitted curve in the direction sought with a large enough effect; inconclusive means small, poorly fitted or top-dose-only effect, or another doubt; inactive means no such curve, though single readings can be large; an effect the other way counts as inactive or inconclusive.

SMILES | MCF10A rereplic | KB-3-1 cytotox | SW480 rerep | Giardia kill | KB-V1 MDR tox | ASM inhibitor
COc1cccc(/C=N/N2CCN(c3ccccc3OC)CC2)c1 | -1.5% | i | -16.7% | -20.4 | 11.6µM* | -1.8%
CC1=NNC(=O)/C1=C\c1cn(-c2ccccc2)nc1-c1ccc(F)cc1 | 4.61µM* | i | u | 13.9 | u | -1.9%
O=S(=O)(Nc1cccc(-c2cn3cccnc3n2)c1)c1ccc(F)cc1 | -0.2% | i | -1.9% | 3.7 | 20.6µM* | -4.4%
Oc1ccccc1C1=Nc2ccccc2N=C(c2cccs2)C1 | u | i | 22.7% | -10.6 | 23.1µM* | -16.0%
O=C(CCS(=O)(=O)c1cc2c3c(c1)CCN3C(=O)CC2)NCc1ccc(F)cc1 | x | i | x | x | i | x
Cn1cnnc1SCC(=O)NNC(=O)COc1ccc(Cl)cc1 | 0.581µM* | i | -17.4% | 7.5 | u | 6.0%
CCCOc1nc2c(c(=O)n(C)c(=O)n2C)n1Cc1cccc2ccccc12 | 17.6% | i | 9.7% | -0.1 | 5.8µM* | u
O=c1[nH]cnc2c1[nH]c(=S)n2C1O[C@@H](CO)[C@H](O)[C@@H]1O (some centres not stated) | x | u | x | -5.5 | u | x
CCC(=O)N1CCN(c2ccc(NC(=O)c3ccco3)cc2Cl)CC1 | -1.9% | i | 1.2% | 10.5 | u | -0.9%
N#Cc1c(N2CCOCC2)nc(-c2ccco2)c2c1CCCC2 | u | i | u | 17.8 | i | 490.6%
CN1CCN(c2cccc(Nc3nn4c(=O)c5ccc(C(F)(F)F)cc5nc4s3)c2)CC1 | x | i | x | x | i | x
CCN(CC)S(=O)(=O)c1ccc2oc(C(=O)N3CCCCCC3)c(C)c2c1 | 23.5% | i | 6.8% | 16.9 | u | -2.7%
COc1ccc(N(C(=O)c2cc(OC)c(OC)c(OC)c2)S(=O)(=O)c2ccc(C)cc2)cc1 | x | i | x | x | u | x
O=C1C(=Cc2cn(-c3ccccc3)nc2-c2ccc(OCc3ccc(Cl)cc3)cc2)SC(=S)N1CCS(=O)(=O)O | x | 8.2µM* | x | x | u | x
O=C(Nc1cccc(S(=O)(=O)N2CCCCC2)c1)c1ccc2c(=O)n3c(nc2c1)CCCCC3 | 23.8% | 11.6µM* | -7.7% | -13.4 | 5.8µM* | -16.4%
CCNC(=O)CC1C(=O)N(C)C(=S)N1NC(=O)c1ccc(Cl)cc1 (configuration not stated) | 3.9% | i | 0.5% | -0.7 | i | 2.0%
CCOC(=O)N1CCc2c(sc3c2C(=O)NC(c2cc(OC)c(OC)c(OC)c2)N3)C1 (configuration not stated) | x | 16.4µM* | x | x | i | x
CCOc1cccc(C(=O)Nc2ccc(NC(=O)c3cc4ccccc4o3)c(OC)c2)c1 | u | i | -1.4% | 13.5 | u | 171.0%
O=S(=O)(NC1CCCCC1N1CCN(c2ccc(F)cc2)CC1)c1ccccc1 (configuration not stated) | 25.9µM* | i | 3.4% | -6.6 | i | -4.6%
COc1ccc(-c2nn(-c3ccccc3)cc2C(=O)N/N=C/c2ccc([N+](=O)[O-])o2)cc1 | u | i | u | -86.0* | u | -1.9%
Cc1ncc(CO)c(CO)c1OCC(O)CN1CCN(c2ccc(F)cc2)CC1 (configuration not stated) | x | u | x | x | i | x
Cc1cc(C)n2nc(SCC(=O)Nc3ccc(F)cc3[N+](=O)[O-])nc2n1 | 1.5% | i | -3.3% | -20.1 | 20.6µM* | -2.0%
CC(O)CN(CCN(CC(C)O)CC(C)O)CC(C)O (configuration not stated) | 1.3% | x | -5.6% | x | x | x
O=C(C1=C[C@@H](C2CCCCC2)C[C@@H](OCc2ccc(CO)cc2)O1)N1CCOCC1 | 6.1% | i | 0.184µM* | 2.6 | i | 6.2%
CCCc1nc2ccccc2c(C(=O)OCC(=O)N2CCc3ccccc32)c1CC | 20.6µM* | u | 0.4% | 3.8 | 6.51µM* | -5.7%
O=C(Cc1ccc(-c2ccccc2)cc1)NO | x | u | x | x | i | x
